The values below come from PubChem BioAssay (Tox21).

Results filed as inconclusive are left out. Entries that show only a call come without a potency. The source holds several records for some structures; these can differ, active in one and inactive in another. Active and inactive are the calls of the source. Calls come from the whole dose curve; as a rule, active = well fitted activation curve with a large enough effect in the repeat runs; inconclusive = weak or mixed curves; inactive = flat fitted curve, though single readings scatter.
Potency is the fitted concentration of half-maximal effect.

This test is described as follows: Caspase-3/7 induction in HepG2 cells by small molecules, qHTS assay (AID 1346978). Note: nearly all actives have a fitted effect of over 15% in size. The note with it: HepG2 caspase-3/7 activation, Caspase-Glo luminescence, 17 h; series mostly up to 92.4 µM. An excerpt:
National Center for Advancing Translational Sciences [NCATS] NIH Chemical Genomics Center [NCGC] U.S. Environmental Protection Agency [EPA] National Institutes of Environmental Health Sciences [NIEHS] National Toxicology Program [NTP] Assay overview: Apoptosis is a process of programmed cell death and plays a central role in the development of multicellular organisms. It is a highly regulated process and induces cell death by activating caspases, which are the members of cysteine aspartic acid-specific protease (caspase) family. Caspases involved in apoptosis are classified by their mechanism of action as initiator caspases (caspase-2, -8, -9 and -10) and executioner caspases (caspase-3, -6, and -7). Inhibition of apoptosis results in number of cancers, autoimmune diseases, inflammatory diseases and viral infection. To identify small molecule compounds that induce apoptosis, a homogeneous, luminescent Caspase-Glo 3/7 assay was used. Wild type HepG2 cells were used to screen Tox21 libraries for identifying caspase-3/7 activity inducers.
Assay Protocol Summary: HepG2 cells were dispensed at 2,000 per well in 5uL of culture medium into white solid bottom 1536-well plates (Corning Life Sciences, Corning, NY) using a Multidrop Combi (Thermo Scientific, Waltham, MA) dispenser. The assay plates were incubated at 37 C and 5% CO2 for 5hr, and then 23nL of compounds dissolved in DMSO and positive control were transferred using a Pintool station (Wako, San Diego, CA). The assay plates were incubated at 37C and 5% CO2 for 17hr. For caspase-3/7 activity read, 4uL of Caspase-Glo 3/7 reagent (Promega Corporation, Madison, WI) was added to each well of the assay plates using Flying Reagent Dispenser (FRD, Aurora Discovery, San Diego, CA) and incubated the assay plates at room temperature for 30min. The luminescence signal was quantified using a ViewLux plate reader (Perkin Elmer, Shelton, CT).
In general terms: In qHTS, concentration-response curves come from the screen itself.
As for `C=C(C)OC(C)=O`, the Potency entry was “inactive”.
In the case of `COCC(C)N` (stereo not given), the Potency entry was “inactive”.
The result for `CCn1cc(C(=O)O)c(=O)c2ccc(C)nc21` reads “inactive”; that for `C[C@]12C=CC(=O)C=C1CC[C@@H]1[C@@H]2C(=O)C[C@@]2(C)[C@H]1CC[C@]2(O)C(=O)CO`, “inactive”.
The result for `CCCCCCCC(=O)OCC(O)CO` (stereo not given) reads “inactive”.
As for `COc1cc(O)c(C(=O)c2ccccc2)cc1S(=O)(=O)O`, the Potency entry is “inactive”.
The result for `CCCCOCCOCCOC(C)=O` reads “inactive”; that for `CC(C)(C)NCC(O)c1ccc(O)c(CO)c1` (stereo not given), “inactive”.
Consider `NC(=O)NO`, for which the Potency result was “inactive”.
The result for `COc1ccccc1NC(=O)CC(C)=O` reads “inactive”.
The result for `CC(O)COc1ccccc1` (stereo not given) reads “inactive”; that for `CC(=O)/C=C/C1=C(C)CCCC1(C)C`, “inactive”.
The result for `COc1cc(C=O)ccc1O` reads “inactive”.
On to `Oc1cccc(O)c1`, for which the Potency is 42 µM (active) and inactive.
The result for `C#C[C@]1(O)CC[C@H]2[C@@H]3CCc4cc(O)ccc4[C@H]3CC[C@@]21C` reads 21.5 µM (active) and inactive.
Next, `CC(=O)OC/C=C(C)/C=C/C=C(C)/C=C/C1=C(C)CCCC1(C)C`: “inactive”; `COc1ccc(O)cc1`: “inactive”.
For `NC(=O)OCC(COC(N)=O)c1ccccc1`, the Potency entry is “inactive”.
Next, `Nc1ccc(N=Nc2ccccc2)c(N)n1`: “inactive”.
Next, `O=C(O)Cc1cccc2ccccc12`: “inactive”; `NC(=O)N/N=C/c1ccc([N+](=O)[O-])o1`: “inactive”; `COc1cc2c(c(OC)c1OC)-c1ccc(OC)c(=O)cc1[C@@H](NC(C)=O)CC2`: “inactive”.
The result for `CCCCC/C(C=O)=C\c1ccccc1` reads “inactive”.
As for `Cc1cccc2ccccc12`, the Potency entry is “inactive”.
Next, `Cc1c(N(C)C)c(=O)n(-c2ccccc2)n1C`: “inactive”; `C1CNCCN1`: “inactive”.
Next, `Cc1cccc(C)c1O`: “inactive”.
On to `O=[N+]([O-])c1ccc(O)cc1`, for which the Potency entry was “inactive”.
Next, `CCCCOC(=O)CCCCCCCCC(=O)OCCCC`: “inactive”; `CC1(C)O[C@@H]2[C@@H](CO[C@@]3(COS(N)(=O)=O)OC(C)(C)O[C@@H]23)O1`: “inactive”; `CC1=NN(c2ccccc2)C(=O)C1`: “inactive”.
`O=C(O)CN(CC(=O)O)CC(=O)O`: the Potency entry is “inactive”.
Next, `Cc1cccc(Nc2cc(Cl)nc(SCC(=O)O)n2)c1C`: “inactive”; `C[C@]12C[C@H](O)[C@H]3[C@@H](CCC4=CC(=O)CC[C@@]43C)[C@@H]1CC[C@@H]2C(=O)CO`: “inactive”; `C[C@]12CC[C@@H]3c4ccc(O)cc4C[C@@H](CCCCCCCCCS(=O)CCCC(F)(F)C(F)(F)F)[C@H]3[C@@H]1CC[C@@H]2O` (stereo not given in full): “inactive”.
The result for `CCOCCO` reads “inactive”; that for `CCCCNC(=O)NS(=O)(=O)c1ccc(N)cc1`, “inactive”.
The result for `CC(C)CC(C)CC(O)CC(C)C` (stereo not given) reads “inactive”; that for `OCCCc1ccccc1`, “inactive”.
`OC[C@@H](O)[C@@H](O)[C@H](O)[C@H](O)CO`: the Potency result is “inactive”.
